# Reference: PubChem BioAssay (NCI)
# This is part of a sample that, as a whole, favours compounds with a hit. Of some 83,000 tested, about 20% had one in any assay.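 The endpoint reported here, percent growth, reads 100 for growth as untreated, 0 for no net growth and -100 for all cells dead.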 Values without a mark were called inactive. The source made the active and inactive calls. The calls were made as follows: active = growth percent below 10; inactive = the rest.
# Tests used:
# Assay in all cases: NCI-60 one-dose screen, 48 h (100 = growth as untreated, 0 = no growth, -100 = all killed)
# SK-MEL-2 melanoma = settings: 10 µM
# SN12C renal = settings: 10 µM
# UO-31 renal = settings: 10 µM
# TK-10 renal = settings: 10 µM unless noted
# ACHN renal = settings: 10 µM
# CAKI-1 renal = settings: 10 µM
# A498 renal = settings: 10 µM
# MOLT-4 leukemia = settings: 10 µM
# RPMI-8226 leukemia = settings: 10 µM
# OVCAR-8 ovarian = settings: 10 µM
# OVCAR-5 ovarian = settings: 10 µM
# OVCAR-4 ovarian = settings: 10 µM
# SK-OV-3 ovarian = settings: 10 µM
# IGROV1 ovarian = settings: 10 µM
# OVCAR-3 ovarian = settings: 10 µM
# HS 578T breast = settings: 10 µM
# NCI/ADR-RES ovarian = settings: 10 µM
# CCRF-CEM leukemia = settings: 10 µM
# SR leukemia = settings: 10 µM
# EKVX NSCLC = settings: 10 µM
Compound,growth (SK-MEL-2 melanoma),growth (SN12C renal),growth (UO-31 renal),growth (TK-10 renal),growth (ACHN renal),growth (CAKI-1 renal) [%],growth (A498 renal),growth (MOLT-4 leukemia),growth (RPMI-8226 leukemia),growth (OVCAR-8 ovarian),growth (OVCAR-5 ovarian),growth (OVCAR-4 ovarian),growth (SK-OV-3 ovarian),growth (IGROV1 ovarian),growth (OVCAR-3 ovarian),growth (HS 578T breast) [%],growth (NCI/ADR-RES ovarian),growth (CCRF-CEM leukemia),growth (SR leukemia),growth (EKVX NSCLC)
O=C(Nc1ccccc1C(=O)NCC1CC1)c1cccs1,113%,100%,89.4%,114%,103%,82.7,106%,111%,97.4%,99.4%,99.9%,98.7%,110%,118%,117%,114,101%,,,
C=C[Si](OC(C)=O)(OC(C)=O)OC(C)=O,109%,110%,79.3%,105%,97.3%,96.4,94.2%,98.3%,95.9%,109%,115%,110%,96.7%,97.2%,108%,107,104%,88%,,
O=C(O)CCCC(=O)O,106%,102%,87%,120%,103%,105,109%,103%,,99.4%,104%,84.3%,104%,104%,102%,,103%,101%,94.7%,
CCCCCCCCCCC1CO1 (stereo not given),118%,102%,82.2%,112%,109%,104,108%,105%,,,111%,98.8%,101%,111%,111%,118,110%,97.2%,98.5%,
CC(=O)NCc1cc(C)c(C)cc1C,98%,103%,83.6%,92.6%,104%,98.8,118%,,88.1%,104%,,,97.6%,104%,101%,108,105%,,97.6%,
O=S(=O)(Cc1ccccc1)c1ccccc1,114%,104%,102%,102%,111%,107,101%,108%,,,106%,98.1%,113%,114%,107%,133,117%,105%,99.9%,
O=C(O)CCC(NC(=O)OCc1ccccc1)C(=O)O (stereo not given),105%,100%,94.9%,93.1%,111%,101,106%,105%,107%,,105%,106%,82.4%,,103%,107,107%,101%,97.5%,
CCOC(=O)C1=C(Nc2ccc(Br)cc2)C(=O)N(CC)C1,124%,86%,84.1%,101%,92.4%,88.2,90.9%,103%,99.7%,95.7%,91%,93.7%,102%,93.1%,110%,97.4,93.3%,,97.7%,
CC(C)(C)c1cc(O)c(C(C)(C)C)cc1O,86.6%,87.4%,90.3%,,92.4%,84.4,58.5%,73.2%,54.1%,93%,97.2%,74.6%,125%,110%,99.2%,98.8,100%,80.4%,92.5%,
COc1ccc(C(=O)C(Br)C(Br)C(=O)O)cc1 (stereo not given),94%,98.6%,,,101%,112,101%,105%,110%,105%,101%,118%,104%,110%,116%,99.6,92.1%,,,
CC1NC(=O)NC1CCCCCC(=O)O (stereo not given),103%,105%,,100%,101%,,87.8%,118%,84%,94.8%,97.6%,112%,109%,125%,108%,106,113%,2.23% (active),118%,
C/C(=C\c1cc(Cl)ccc1OCC(=O)O)[N+](=O)[O-],,122%,90.5%,116%,106%,93.2,144%,96.9%,81.5%,100%,106%,111%,97.7%,112%,109%,93.5,102%,80.1%,113%,98.2%
NCCCN,122%,101%,92.6%,107%,103%,,114%,112%,,104%,107%,90%,105%,113%,111%,104,112%,101%,101%,
O=c1c2ccccc2c(Br)c(Br)c2ccccc12,,96.8%,-35.2% (active),23.6%,53.7%,56.5,113%,53.6%,88.5%,96.6%,113%,82.1%,109%,91.4%,108%,107,60.5%,30.7%,64.4%,105%
CCOC(=O)C/C(C)=N\O,107%,98.6%,,93.4%,112%,92.8,111%,,104%,109%,106%,,103%,101%,99.9%,101,96.6%,,104%,
NC(CSC(c1ccccc1)(c1ccccc1)c1ccccc1)C(=O)O (stereo not given),-15.7% (active),53.6%,,59.3%,57.5%,31,48.5%,38.4%,4.13% (active),22.6%,41.8%,74.6%,17%,63.3%,15.9%,,93%,9.95% (active),15.3%,
O=C(CN1CCNCC1)N1CCOCC1,,104%,84.6%,110%,110%,101,116%,81.6%,99.3%,91.9%,109%,110%,110%,115%,122%,102,107%,100%,82.6%,107%
O=C(Cc1ccccc1)Cc1ccccc1,90.1%,104%,98%,,98.1%,,101%,96.7%,103%,89.6%,95.8%,97.2%,99.8%,104%,106%,106,110%,98.3%,104%,
CC(=O)c1ccc(C)c(N)c1,,96%,81.4%,98.5%,101%,92.9,95.4%,103%,101%,96.4%,102%,111%,98.6%,95.8%,108%,96.9,91.2%,94.3%,106%,91.8%

Compound,growth (SK-MEL-2 melanoma),growth (SN12C renal),growth (UO-31 renal),growth (TK-10 renal),growth (ACHN renal),growth (CAKI-1 renal) [%],growth (A498 renal),growth (MOLT-4 leukemia),growth (RPMI-8226 leukemia),growth (OVCAR-8 ovarian),growth (OVCAR-5 ovarian),growth (OVCAR-4 ovarian),growth (SK-OV-3 ovarian),growth (IGROV1 ovarian),growth (OVCAR-3 ovarian),growth (HS 578T breast) [%],growth (NCI/ADR-RES ovarian),growth (CCRF-CEM leukemia),growth (SR leukemia),growth (EKVX NSCLC)
C=CC(=O)OCCCCCCCC,,103%,88.4%,140%,101%,97.6,89.8%,89.9%,104%,105%,101%,109%,108%,114%,103%,109,105%,83%,82.6%,111%
O=P(O)(O)OCC(O)CO (stereo not given),117%,98.5%,98.7%,110%,101%,,108%,103%,,109%,,88.3%,106%,,112%,106,106%,100%,99.6%,
O=[N+]([O-])c1cccc2nsnc12,106%,104%,,,105%,114,102%,101%,104%,93.4%,122%,114%,94.1%,,107%,101,110%,95.9%,99.8%,
CC(C)(N)COS(=O)(=O)O,117%,93.6%,,115%,114%,103,113%,96.9%,102%,102%,107%,105%,96.5%,108%,104%,99.8,114%,,,
CN(C)C(C)(C)CC(C)(C)C,,98.3%,76.7%,143%,100%,101,110%,95.1%,110%,109%,102%,108%,109%,106%,100%,104,103%,89.8%,93.5%,95.8%
COc1cc([C@@H]2c3cc4c(cc3[C@H](O)[C@H]3COC(=O)[C@H]23)OCO4)cc(OC)c1OC,,32.9%,48.2%,51.4%,34.6%,26.9,-10.2% (active),-6.06% (active),29.7%,12.9%,40%,26.9%,24.4%,31.6%,-42.8% (active),26.9,4.7% (active),6.58% (active),-1.68% (active),38.8%
C/C(=N\O)C1(O)CCCCC1,82.9%,101%,96.8%,,97.7%,99.3,99.1%,89.8%,100%,94.1%,103%,110%,98.1%,97.9%,94.7%,62.5,110%,99.4%,94.3%,
O=[N+]([O-])c1ccc(Sc2ccncn2)c([N+](=O)[O-])c1,,51.3%,51.1%,34.3%,37.2%,39.7,127%,66.1%,40%,102%,96.3%,42.9%,102%,83%,63.7%,92.6,58%,41.2%,30.6%,105%
O=C(O)CCCc1ccccc1,,101%,94.9%,98.9%,108%,108,121%,98.4%,110%,96.7%,104%,117%,110%,121%,121%,118,103%,102%,96.9%,116%
O=C1C=CC(=O)N1c1ccc(I)cc1Cl,114%,101%,94%,,104%,,99.1%,128%,92.5%,73.7%,102%,99.4%,109%,113%,118%,109,97.9%,85.9%,110%,
OC1OC(COC(c2ccccc2)(c2ccccc2)c2ccccc2)C(O)C(O)C1O (stereo not given),91.5%,74%,76.7%,,96.9%,96.5,93.7%,87.6%,95.9%,93.7%,95.9%,84.1%,99.9%,95.3%,104%,105,104%,,,
Nc1ccccc1SC(CC(=O)c1ccccc1)c1c(Cl)cccc1Cl (stereo not given),91.6%,62.9%,,,69.4%,76.9,79.1%,17.2%,,68.7%,89.6%,66%,73.3%,62.7%,46.5%,84.9,69.2%,,,
CCC/C=C(\C)C(C)(C#N)C(=O)OCC (stereo not given),105%,,100%,108%,106%,92.3,98.9%,104%,95.1%,101%,,,111%,107%,124%,,110%,90.4%,100%,
CCCC[P+](c1ccccc1)(c1ccccc1)c1ccccc1,75.7%,60.1%,86.9%,74.8%,84.9%,,75.5%,59.1%,,43.4%,62.6%,,87.2%,49.1%,43.5%,80.2,106%,,,
O=C(NCc1ccco1)Nc1c(Cl)cc(Cl)cc1Cl,75.5%,96.9%,,105%,97.2%,89.1,99.5%,108%,100%,101%,97.7%,88.4%,103%,105%,112%,109,101%,,,
O=C(N/N=C/c1ccccc1O)Nc1nn[nH]n1,110%,100%,90.2%,,92.8%,,94.9%,109%,95.6%,101%,92.3%,102%,113%,111%,116%,99,109%,98.8%,102%,
CCN(CC)c1ccc2nc3ccc(=[N+](CC)CC)cc-3oc2c1,,0.99% (active),56%,-26.1% (active),8.56% (active),34.9,74.4%,-21.4% (active),6.38% (active),-9.58% (active),-30.1% (active),-88.7% (active),-9.43% (active),-31.8% (active),-7.91% (active),58.1,90.3%,11.2%,22.5%,8.19% (active)
C=CC[N+](C)(C)C,111%,101%,97%,92.7%,100%,,106%,94%,101%,106%,102%,109%,108%,99.7%,118%,95.5,105%,,90.8%,
COC(=O)/C=C/C(=O)NC(N)=O,85.2%,101%,91.5%,102%,99.4%,,98.6%,100%,103%,99.5%,98.3%,98.5%,96.2%,116%,107%,107,109%,,95.9%,
